Assay [1] in a line: NCI Yeast Anticancer Drug Screen. Data for the rad50 strain (AID 155).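 Also: 0% = growth of vehicle-only cultures of the same strain.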 Particulars: S. cerevisiae rad50 strain growth inhibition; at 50.0 µM; stronger effect = higher value. The essentials: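 Readout: growth inhibition relative to vehicle-treated cultures. Compound exposure was carried out in a genetically defined yeast strain deficient in DNA damage repair.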
A short description of assay [2]: NCI Yeast Anticancer Drug Screen. Data for the mec2-1 strain (AID 157). Particulars: S. cerevisiae mec2-1 strain, at 50.0 µM, stronger effect = higher value. The essentials:
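Readout is yeast growth inhibition, normalised to vehicle-treated controls, in the mec2-1 strain exposed to compound.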

The nature of assay [3]: NCI Yeast Anticancer Drug Screen. Data for the sgs1 mgt1 strain (AID 161).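 Also: 0% = growth of cultures given vehicle only.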 Particulars: S. cerevisiae sgs1 mgt1 strain, at 50.0 µM, stronger effect = higher value. The procedure, abridged: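 Growth of a repair-deficient yeast mutant was monitored after compound treatment and expressed as inhibition relative to vehicle-treated cultures.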
Assay [4] can be described thus: NCI Yeast Anticancer Drug Screen. Data for the cln2 rad14 strain (AID 165).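 Also: 0% = growth equal to vehicle treated cultures.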 Conditions: S. cerevisiae cln2 rad14 strain, at 50.0 µM, stronger effect = higher value. The essentials:
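Relative to vehicle controls, growth inhibition of compound-treated cln2 rad14 yeast was recorded.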

Assay [5] is described as follows: NCI Yeast Anticancer Drug Screen. Data for the bub3 strain (AID 167). Particulars: S. cerevisiae bub3 mutant strain, at 50.0 µM, stronger effect = higher value. The essentials:
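Readout: yeast growth inhibition, expressed relative to vehicle-only wells. The test organism is a mutant strain from a panel with lesions in DNA repair or checkpoint genes.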

The nature of assay [6]: NCI Yeast Anticancer Drug Screen. Data for the mlh1 rad18 strain (AID 175). Particulars: S. cerevisiae mlh1 rad18 strain growth inhibition; at 50.0 µM; stronger effect = higher value. The procedure, abridged:
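Test agents were incubated with a yeast strain of defined genotype (DNA damage repair defect). Inhibition of growth was derived by comparison with vehicle-exposed cultures.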

Compounds without any hit were thinned out: in the full panel of roughly 79,000, 15% have a hit. Unmarked numbers belong to inactive results. The source made the active and inactive calls. Rule as the data show it: active = growth inhibition above about 70%; inactive = the rest. Where a SMILES comes first, the peptide text is derived from it.

This note sets out measurements from PubChem BioAssay (NCI).

On to `c1ccc(NCc2nc3ccccc3[nH]2)cc1`, for which the growth inhibition in assay [1] was -1.6%; in assay [2] it was -7.55%; in assay [3] it was -10.4%; in assay [4], 24.3%; in assay [5], 7.6%; in assay [6], 1.15%.

With `CC(C)(S(=O)(=O)Oc1ccccc1)S(=O)(=O)Oc1ccccc1`, the growth inhibition in assay [1] is 1.6%; in assay [2], 9.95%; in assay [3], -15.4%; in assay [4], -16.9%; in assay [5] it was 49.8%; in assay [6] it was 16.6%.

Consider `CC(C)(C)OC(=O)CNC(=O)C(CSC(c1ccccc1)c1ccccc1)NC(=O)CNC(=O)C(CCCCNC(=O)OCc1ccccc1)NC(=O)CNC(=O)C(CSC(c1ccccc1)(c1ccccc1)c1ccccc1)NC(=O)OCc1ccccc1` (stereo not drawn), for which the growth inhibition in assay [1] is 34.8%; in assay [2], 14.7%; in assay [3], 8.5%; in assay [4], 3.8%; in assay [5], 19.3%; in assay [6], -4.2%.

For the compound `OC(Cc1ccccn1)c1ccccc1` (stereo not drawn), the growth inhibition in assay [1] was 33.4%; in assay [2] it was 13.1%; in assay [3] it was 21.4%; in assay [4], 22.6%; in assay [5] it was 9.35%; in assay [6], 32.1%.

Take `Cc1ccc(NC(=O)CN2CCCCC2)cc1`: the growth inhibition in assay [1] was -16.9%; in assay [2], -7.65%; in assay [3], -7%; in assay [4] it was 3.9%; in assay [5], -0.9%; in assay [6] it was -21.9%.

For `O=C(Cc1ccc(Cl)cc1)NCCc1ccccc1`, the growth inhibition in assay [1] is -1.4%; in assay [2] it was -14.6%; in assay [3], -5.15%; in assay [4], 32.9%; in assay [5], 18.4%; in assay [6] it was 7.3%.

As to `CCCc1cc2c3c(c(=O)oc2cc1O)CCCC3`, the growth inhibition in assay [1] was 94.8% (active); in assay [2], 75.6% (active); in assay [3], 92.5% (active); in assay [4] it was 89% (active); in assay [5] it was 92.7% (active); in assay [6] it was 96.4% (active).

Consider `CN1NC2(CCCCC2)ON=C1c1ccccc1`, for which the growth inhibition in assay [1] was 5.35%; in assay [2], -5.5%; in assay [3], 11.1%; in assay [4] it was 7.9%; in assay [5] it was -6.35%; in assay [6], 10.7%.

Take `NCCS/C=C/C(=O)Oc1ccc(Br)cc1`: the growth inhibition was 35.5% in assay [1]; 0.85% in assay [2]; 12.1% in assay [3]; -1.3% in assay [4]; -9.9% in assay [5]; 53.9% in assay [6].

For the compound `CC(=O)CC(=O)OC1CCCC(C)C1` (stereo not drawn), the growth inhibition was -9.55% in assay [1]; 1% in assay [2]; -17.9% in assay [3]; -39.4% in assay [4]; -22.8% in assay [5]; -15.2% in assay [6].

Consider `COc1ccc2c3c([nH]c2c1[N+](=O)[O-])C(C)N(C)CC3` (stereo not drawn), for which the growth inhibition in assay [1] was -0.1%; in assay [2], 7.5%; in assay [3] it was 21.1%; in assay [4], 25.3%; in assay [5], 0.8%; in assay [6] it was 33.2%.

Consider `C=C1CN2CCc3c([nH]c4ccccc34)C2CC1CC(=O)N(C)C` (stereo not drawn), for which the growth inhibition in assay [1] is -33.5%; in assay [2], -26.7%; in assay [3] it was -24.4%; in assay [4] it was -1.15%; in assay [5], -32%; in assay [6], -9.65%.

`C=C1CC[N+]2(CCCCCC)CCCC12` (stereo not drawn): the growth inhibition was 2.5% in assay [1]; 27.4% in assay [2]; 11.3% in assay [3]; -1.4% in assay [4]; 25.4% in assay [5]; 21.6% in assay [6].

Take `O=C(NCC(O)CNC(=O)C(F)(F)F)C(F)(F)F`: the growth inhibition in assay [1] is 5.2%; in assay [2], 7.75%; in assay [3], 8.75%; in assay [4], 28.4%; in assay [5] it was 14.4%; in assay [6], -27.2%.

Turning to `CC(C)CC(NC(=O)C(NC(=O)C(N)C(C)O)C(C)C)C(=O)O` (stereo not drawn) (H-Thr-Val-Leu-OH; configuration not given here), the growth inhibition in assay [1] was 5.9%; in assay [2] it was 3.1%; in assay [3], 3.5%; in assay [4], 5.95%; in assay [5] it was 4.75%; in assay [6], -1.5%.

On to `CCOC(=O)CC1(C)OCCO1`, for which the growth inhibition in assay [1] is 31.9%; in assay [2], 11.4%; in assay [3] it was 8.95%; in assay [4], 21.8%; in assay [5] it was 21.3%; in assay [6], 28%.

Consider `CCOC(=O)c1ccc(NN=NCCF)cc1`, for which the growth inhibition is 15.8% in assay [1]; 10% in assay [2]; 0.4% in assay [3]; 6.4% in assay [4]; -32.5% in assay [5]; -44.1% in assay [6].

As to `O=C(O)C(=O)c1ccc(O)cc1O`, the growth inhibition in assay [1] was -1.6%; in assay [2] it was 2.6%; in assay [3], -8.15%; in assay [4] it was -35.9%; in assay [5] it was 1.85%; in assay [6], 14.9%.

On to `O=C1N2Cc3c4ccc5c3CN3C(=O)N6Cc7c(ccc(c7CN1C6(c1ccccc1)C23c1ccccc1)OCCOCCOc1cc(Br)c(Br)cc1OCCOCCO4)OCCOCCOc1cc(Br)c(Br)cc1OCCOCCO5` (stereo not drawn), for which the growth inhibition was -4.95% in assay [1]; 8.95% in assay [2]; -3.45% in assay [3]; 18.1% in assay [4]; -1.8% in assay [5]; -16.4% in assay [6].

As for `CC(=O)c1ccc(N2C(=O)C/C(=C/c3ccccc3O)C2=O)cc1`, the growth inhibition in assay [1] is 16.1%; in assay [2], 0.05%; in assay [3], 9.3%; in assay [4], -20.9%; in assay [5] it was 5.2%; in assay [6], 16.6%.

As for `O=c1[nH]cnc2c(COCCO)c[nH]c12`, the growth inhibition is -18.6% in assay [1]; 2.8% in assay [2]; -19.5% in assay [3]; -3.95% in assay [4]; -34.3% in assay [5]; -20.9% in assay [6].

Take `BrC1Cc2ccccc2C(Br)Cc2ccccc21` (stereo not drawn): the growth inhibition in assay [1] is -7.65%; in assay [2] it was -5.1%; in assay [3], -1.05%; in assay [4], -47.5%; in assay [5], 4%; in assay [6], -9.6%.

In the case of `NC(=O)CS(=O)CC(N)C(=O)O` (stereo not drawn), the growth inhibition in assay [1] is -5.9%; in assay [2], -34.4%; in assay [3] it was -46%; in assay [4] it was -57.1%; in assay [5], -10.9%; in assay [6], -29.6%.

Turning to `O=C(OCc1ccccc1)N(Cc1ccccc1)S(=O)(=O)c1ccccc1`, the growth inhibition in assay [1] was 26.1%; in assay [2], 34.8%; in assay [3] it was 14.9%; in assay [4], 5.5%; in assay [5], 13.6%; in assay [6], 0.4%.

As for `S=C(S)NC1CCCCC1`, the growth inhibition in assay [1] was -28.9%; in assay [2], -18.3%; in assay [3], -12.2%; in assay [4], -44%; in assay [5], -13.1%; in assay [6], -3.75%.

As to `O=C1OC(=C(Cl)Cl)C2C3c4ccccc4C(c4ccccc43)C12` (stereo not drawn), the growth inhibition in assay [1] is 21.9%; in assay [2], 21.6%; in assay [3] it was -1.5%; in assay [4], 8.75%; in assay [5], 2.7%; in assay [6] it was 18.2%.

For `COc1cccc(C2c3cc4c(cc3OC(C)(N3CCCC3)C2C)OCO4)c1OC` (stereo not drawn), the growth inhibition in assay [1] was -4%; in assay [2], -4.7%; in assay [3] it was -4.8%; in assay [4], -4.25%; in assay [5] it was -13.5%; in assay [6], 12.1%.

`CCOP(=O)(CCCCCCP(=O)(OCC)OCC)OCC`: the growth inhibition in assay [1] was 30.4%; in assay [2], 18.4%; in assay [3], -0.2%; in assay [4] it was -31.1%; in assay [5] it was 8.45%; in assay [6], 32.9%.

On to `Clc1ccc(CCc2ccncn2)c(Cl)c1`, for which the growth inhibition is 17.5% in assay [1]; 16.1% in assay [2]; 5.7% in assay [3]; 17.7% in assay [4]; 14.7% in assay [5]; 51.6% in assay [6].

Regarding `CC(CO)C1C[C@H](O)[C@@]2(C)CC(=O)C=C(CO)[C@@H]2C1` (stereo partly drawn), the growth inhibition in assay [1] is 35%; in assay [2], 22.6%; in assay [3], -3.55%; in assay [4], 25.9%; in assay [5], -7.15%; in assay [6], -46%.

`N#CC1(N(O)C(=O)Nc2ccccc2)CCCCC1`: the growth inhibition in assay [1] was 5.55%; in assay [2], -10.3%; in assay [3], -0.4%; in assay [4] it was -7.05%; in assay [5] it was 5.8%; in assay [6], -13.1%.

With `O=C(O)C1C2C=CC(O2)C1C(=O)Nc1ncccn1` (stereo not drawn), the growth inhibition in assay [1] was -0.65%; in assay [2] it was -33.9%; in assay [3], -14.4%; in assay [4], -23.3%; in assay [5], -35.4%; in assay [6], -3.6%.

Turning to `CNC(=S)Nc1cccc(C)c1`, the growth inhibition is -3.1% in assay [1]; 2.65% in assay [2]; 4.55% in assay [3]; -8.55% in assay [4]; -10.4% in assay [5]; 4.05% in assay [6].

For `CCOC(=O)C(C(C)=O)C(CC(=O)OC)NC(=O)OCc1ccccc1` (stereo not drawn), the growth inhibition in assay [1] is -24.5%; in assay [2], -21.9%; in assay [3], -60.6%; in assay [4], -57.2%; in assay [5] it was -32.2%; in assay [6] it was -35.5%.

As for `COC1OC2COc3ccccc3OC2C2C1N2C(N)=S` (stereo not drawn), the growth inhibition was 3.4% in assay [1]; 22.5% in assay [2]; 16.7% in assay [3]; 1.65% in assay [4]; 19.4% in assay [5]; 12.9% in assay [6].

Take `CSc1nc2c(nc(N)n2C2OC(CO)C(O)C(O)C2O)c(=O)n1C` (stereo not drawn): the growth inhibition in assay [1] was 3.1%; in assay [2] it was 20%; in assay [3], 26.3%; in assay [4], 33.9%; in assay [5], 11.2%; in assay [6], 39.4%.

As for `Cc1cc(=O)[nH]c(NNC(=S)NC2CCCCC2)n1`, the growth inhibition was -17.4% in assay [1]; -41.8% in assay [2]; 10.9% in assay [3]; 2.85% in assay [4]; -28.4% in assay [5]; -18.6% in assay [6].

Take `CC(=O)N(C)c1ccccc1O`: the growth inhibition is 6.6% in assay [1]; -10.1% in assay [2]; -14.6% in assay [3]; -33.2% in assay [4]; 10.2% in assay [5]; -19.9% in assay [6].
